Unmarked numbers belong to inactive results. Active and inactive are the calls of the source.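 The calls were made as follows: active = IC50 below 10 µM at human M5 in a calcium flux test, acting as a negative modulator; inactive = the rest.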

The experiment deals with Muscarinic acetylcholine receptor M5 (Homo sapiens) (UniProt P08912). Put plainly: inhibition of ACh-evoked M5 calcium signal – cell-based, single concentration, human M5 (AID 743025). The conditions noted are these: CHO-K1 hM5, ACh EC80 calcium flux, Fluo-4; at 10 µM; stronger effect = lower value.
Chain of Muscarinic acetylcholine receptor M5 (Homo sapiens) (P08912 whole entry, looked up): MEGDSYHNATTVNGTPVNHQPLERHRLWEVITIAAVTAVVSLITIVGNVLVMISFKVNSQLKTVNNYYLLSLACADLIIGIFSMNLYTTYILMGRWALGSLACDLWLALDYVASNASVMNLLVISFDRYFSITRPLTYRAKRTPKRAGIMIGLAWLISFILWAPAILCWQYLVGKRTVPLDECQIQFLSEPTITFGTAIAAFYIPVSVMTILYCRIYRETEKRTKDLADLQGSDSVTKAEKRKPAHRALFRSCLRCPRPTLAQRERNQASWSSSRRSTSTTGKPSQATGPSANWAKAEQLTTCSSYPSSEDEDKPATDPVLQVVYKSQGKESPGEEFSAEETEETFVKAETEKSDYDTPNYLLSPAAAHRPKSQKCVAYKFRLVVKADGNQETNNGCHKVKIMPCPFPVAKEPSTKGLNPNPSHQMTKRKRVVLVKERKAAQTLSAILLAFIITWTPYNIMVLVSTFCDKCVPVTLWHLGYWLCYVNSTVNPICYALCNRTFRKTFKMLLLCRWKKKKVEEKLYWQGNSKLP
As to `O=C(c1ccc(F)cc1)N1CCN2C(=O)c3ccccc3C12c1ccc(Cl)cc1` (configuration not stated), the activity remaining was 78.8%.

For `O=C(c1cccc(C(F)(F)F)c1)N1CCN2C(=O)c3ccccc3C12c1ccc(F)cc1` (configuration not stated), the activity remaining was 0.24% (active).

For `Cc1ccc(S(=O)(=O)N2CCN3C(=O)c4ccccc4C32c2ccccc2)cc1` (configuration not stated), the activity remaining was 73.4%. Turning to `O=C(c1ccc(Cl)cc1)N1CCN2C(=O)c3ccccc3C12c1ccccc1` (configuration not stated), the activity remaining is 89.9%.

For the compound `O=C(c1ccccc1F)N1CCN2C(=O)c3ccccc3C12c1ccccc1` (configuration not stated), the activity remaining is 85.8%. Take `O=C(c1ccc(Cl)c(Cl)c1)N1CCN2C(=O)c3ccccc3C12c1ccccc1` (configuration not stated): the activity remaining was 30.5% (active). In the case of `O=C(c1cc(Cl)cc(Cl)c1)N1CCN2C(=O)c3ccccc3C12c1ccccc1` (configuration not stated), the activity remaining was 5.4% (active). For `O=C(c1cccc(F)c1)N1CCN2C(=O)c3ccccc3C12c1ccccc1` (configuration not stated), the activity remaining was 86%. As for `O=C(c1ccc(F)c(F)c1)N1CCN2C(=O)c3ccccc3C12c1ccc(O)cc1` (configuration not stated), the activity remaining is 65.9%. To `COc1ccc(C23c4ccccc4C(=O)N2CCN3C(=O)c2ccc(C(F)(F)F)cc2)cc1` (configuration not stated) belongs 48% (active); to `O=C1CCC2(c3ccccc3)Nc3ccccc3N12` (configuration not stated), 81.8%; to `O=C(c1cccs1)N1CCN2C(=O)c3ccccc3C12c1ccccc1` (configuration not stated), 79.5%. Turning to `O=C(c1ccc(Br)cc1)c1ccccc1C(=O)N1CCCN(C(=O)c2ccccc2)CC1`, the activity remaining was 78.1%.

Consider `Cc1ccc(C(=O)N2CCN3C(=O)c4ccccc4C23c2ccc(Cl)cc2)cc1` (configuration not stated), for which the activity remaining is 17.9% (active). With `O=C(c1ccccc1)N1CCN2C(=O)c3ccccc3C12c1ccc(Cl)cc1` (configuration not stated), the activity remaining was 1.2% (active). As to `O=C(c1ccc(F)cc1)N1CCN2C(=O)c3ncccc3C12c1ccccc1` (configuration not stated), the activity remaining was 65.2%. For the compound `O=C(c1ccc(F)c(F)c1)N1CCN2C(=O)c3ccccc3C12c1ccc(F)cc1` (configuration not stated), the activity remaining was 64.5%. As to `CN(C)c1ccc(C(=O)N2CCN3C(=O)c4ccccc4C23c2ccccc2)cc1` (configuration not stated), the activity remaining was 88%. To `Cc1ccc(C23c4ccccc4C(=O)N2CCN3C(=O)c2ccc(F)cc2)cc1` (configuration not stated) belongs 14.1% (active); to `O=C1c2ccccc2C2(c3ccccc3)N1CCN2C(=O)C(Cl)(Cl)Cl` (configuration not stated), 55.1% (active); to `Cc1ccccc1C(=O)N(C)C(c1ccccc1)c1ccccc1`, 81.6%. As to `O=C(Nc1ccc(Cl)cc1)N1CCN2C(=O)c3ccccc3C12c1ccccc1` (configuration not stated), the activity remaining was 78.2%. In the case of `O=C(c1cc(F)ccc1F)N1CCN2C(=O)c3ccccc3C12c1ccccc1` (configuration not stated) it was 76%; in that of `O=C(c1ccc2c(c1)CCO2)N1CCN2C(=O)c3ccccc3C12c1ccc(Cl)cc1` (configuration not stated), 71.1%. As to `CCCN1C(=O)c2ccccc2C1c1ccccc1` (configuration not stated), the activity remaining is 86.1%.

Take `Cc1ccc(C23c4ccccc4C(=O)N2CCN3C(=O)c2ccc(F)c(F)c2)cc1` (configuration not stated): the activity remaining is 0.51% (active). Regarding `O=C1c2ccccc2C2(c3ccc(Cl)cc3)NCCCN12` (configuration not stated), the activity remaining was 70.4%. In the case of `O=C(c1cccc(C(F)(F)F)c1)N1CCN2C(=O)c3ccccc3C12c1ccccc1` (configuration not stated) it was 6.77% (active); in that of `Cc1ccc(C(=O)N2CCN3C(=O)c4ncccc4C23c2ccccc2)cc1` (configuration not stated), 63.1%.

Take `O=C(c1ccc(C(F)(F)F)cc1)N1CCN2C(=O)c3ncccc3C12c1ccccc1` (configuration not stated): the activity remaining is 72.2%. Take `C[C@H]1CN(Cc2ccccc2)[C@]2(c3ccc(Cl)cc3)c3ccccc3C(=O)N12`: the activity remaining was 73.1%. With `CS(=O)(=O)c1ccc(C23c4ccccc4C(=O)N2CCN3C(=O)c2ccc(F)c(F)c2)cc1` (configuration not stated), the activity remaining is 77.3%.

For `COc1cccc(C(=O)N2CCN3C(=O)c4ccccc4C23c2ccc(Cl)cc2)c1` (configuration not stated), the activity remaining was 17.5% (active). With `CN(C(=O)c1ccccc1)C(c1ccccc1)c1ccccc1`, the activity remaining is 84.3%. Take `O=C(c1ccccc1C(F)(F)F)N1CCN2C(=O)c3ccccc3C12c1ccccc1` (configuration not stated): the activity remaining is 82.4%.

As to `O=C(c1cccc(C(F)(F)F)c1)N1CCCN2C(=O)c3ccccc3C12c1ccc(Cl)cc1` (configuration not stated), the activity remaining was 78.6%. Consider `O=C(Nc1ccc(F)cc1)N1CCN2C(=O)c3ccccc3C12c1ccccc1` (configuration not stated), for which the activity remaining is 84.3%.

The values are drawn from PubChem BioAssay AID743025 (Vanderbilt Specialized Chemistry Center, 2013).
